The record followed here is PubChem BioAssay (NCATS).

The target of assay [1] is Bile acid receptor (Homo sapiens) (UniProt Q96RI1). The experiment in a line: qHTS assay for small molecule antagonists of farnesoid X receptor signaling (AID 588526; calls by dose curve; also: % is scaled to controls: 0 for no effect and ±100 for the full control effect). The procedure, abridged: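 Concentration-response titrations were fitted to the Hill equation for half-maximal inhibition and maximal response, with data normalised to 50 uM chenodeoxycholic acid and DMSO control wells. Cells: FXR-UAS-bla HEK293T, dialyzed FBS.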
Bile acid receptor (Homo sapiens), sequence (Q96RI1 whole entry, looked up): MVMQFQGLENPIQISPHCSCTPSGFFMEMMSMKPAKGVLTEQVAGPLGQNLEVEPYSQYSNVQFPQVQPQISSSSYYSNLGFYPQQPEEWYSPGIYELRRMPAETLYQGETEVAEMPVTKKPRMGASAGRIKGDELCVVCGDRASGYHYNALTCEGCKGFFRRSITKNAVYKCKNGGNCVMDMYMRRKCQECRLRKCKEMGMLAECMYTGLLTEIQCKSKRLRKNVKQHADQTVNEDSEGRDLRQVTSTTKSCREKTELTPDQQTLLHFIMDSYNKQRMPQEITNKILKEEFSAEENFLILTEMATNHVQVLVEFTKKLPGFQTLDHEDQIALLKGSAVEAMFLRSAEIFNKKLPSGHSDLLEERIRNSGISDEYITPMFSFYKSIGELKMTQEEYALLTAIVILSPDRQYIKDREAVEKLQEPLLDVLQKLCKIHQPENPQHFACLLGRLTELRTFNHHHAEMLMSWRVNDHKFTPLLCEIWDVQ
On the technique in general: Quantitative high-throughput screening tests each substance at several concentrations.

The target is the same in assay [2]. The experiment in a line: qHTS assay for small molecule agonists of farnesoid X receptor signaling (AID 588527; calls by dose curve;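 also: series mostly up to about 77 µM; 0% = vehicle basal and 100% = reference agonist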). Particulars: HEK293T FXR-UAS-bla, beta-lactamase ratio, 16 h; stronger effect = higher value. The procedure, abridged:
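Agonist-mode beta-lactamase reporter in GeneBLAzer FXR-UAS-bla HEK293T cells, titration up to 92 uM, 16 h exposure at 37 C, CCF4 fluorescence. Response scaled to DMSO (0%) and 100 uM chenodeoxycholic acid (100%), then Hill-fitted for EC50 and efficacy.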

Assay [3] has as its target Peroxisome proliferator-activated receptor gamma (Homo sapiens) (UniProt P37231). The experiment in a line: qHTS assay for small molecule agonists of peroxisome proliferator-activated receptor gamma signaling (AID 588536; active = well fitted curve in the direction sought with a large enough effect in the signal ratio, with a control signal flat, not every such curve was filed as active; the % refers to the signal ratio;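 also: 0% = DMSO basal wells and 100% = rosiglitazone at 2 µM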). Summed up:
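Ratiometric blue/green fluorescence (405 nm excitation; 460 and 530 nm emission) from CCF4-loaded HEK293 reporter cells serves as signal. Exposure to test compounds lasts 16 h at 37 C in medium containing 1% charcoal/dextran-treated serum.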

Assay [4] in a line: qHTS assay for small molecule agonists of retinoid X receptor alpha signaling (AID 588544; calls by dose curve;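 as to activation: 0% = DMSO basal wells and 100% = reference agonist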). To be noted: HEK293T RXRa-UAS-bla, beta-lactamase reporter, 18 h; 530 nm emission.
Assay [5] addresses Retinoic acid receptor RXR-alpha (Homo sapiens) (UniProt P19793). The description is as above.
Assay [6] can be described thus: qHTS assay for small molecule antagonists of retinoid X receptor alpha signaling (AID 588546).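 Also: cells stimulated with 9-cis-retinoic acid as agonist; % is scaled to controls: 0 for no effect and ±100 for the full control effect.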 Particulars: HEK293T RXRa-UAS-bla, beta-lactamase ratio, antagonist mode; measured here: W530 green channel, cytotoxicity proxy. The procedure, abridged:
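Beta-lactamase reporter inhibition, read as CCF4 fluorescence ratio (ex 405, em 460/530 nm) after 2 h at RT. HEK293T UAS-bla cells, 2500/well, were stimulated with 9-cis-RA at 500 or 100 nM final alongside test compound for 18 h at 37 C.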

Assay [7] deals with Thyroid hormone receptor beta (Homo sapiens) (UniProt P10828). The experiment in a line: qHTS assay for small molecule antagonists of thyroid hormone receptor beta signaling (AID 588547; active = well fitted inhibition curve with a large enough effect in the signal ratio, with a control signal flat, not every such curve was filed as active; the % refers to the signal ratio;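 also: cells stimulated with 0.4 nM T3 agonist during compound exposure; series mostly up to about 77 µM; % is scaled to controls: 0 for no effect and ±100 for the full control effect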). To be noted: TR-UAS-bla HEK293, beta-lactamase ratio, antagonist mode, 18 h. The procedure, abridged: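 TR-UAS-bla GripTite HEK293 cells in 2% charcoal/dextran FBS medium were preincubated 4 h at 37 C, given compound (0.59 nM to 92 uM) plus 0.4 nM T3 (final) for 18 h, then CCF4 for 2 h at RT; Hill fit gave IC50.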
Thyroid hormone receptor beta (Homo sapiens), sequence (P10828 whole entry, looked up): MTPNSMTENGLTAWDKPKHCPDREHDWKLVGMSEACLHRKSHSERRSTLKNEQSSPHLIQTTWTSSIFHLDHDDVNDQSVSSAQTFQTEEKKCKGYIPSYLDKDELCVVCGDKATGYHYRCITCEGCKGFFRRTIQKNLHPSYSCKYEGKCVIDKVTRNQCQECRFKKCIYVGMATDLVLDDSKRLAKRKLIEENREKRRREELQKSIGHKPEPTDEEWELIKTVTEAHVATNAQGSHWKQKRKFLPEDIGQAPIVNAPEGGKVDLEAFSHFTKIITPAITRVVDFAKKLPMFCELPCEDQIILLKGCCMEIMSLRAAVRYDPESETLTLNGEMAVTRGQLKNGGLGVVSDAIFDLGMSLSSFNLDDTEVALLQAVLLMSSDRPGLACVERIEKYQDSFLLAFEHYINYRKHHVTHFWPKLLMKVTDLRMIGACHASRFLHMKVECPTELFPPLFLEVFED

The target in assay [8] is Voltage-gated inwardly rectifying potassium channel KCNH2 (Homo sapiens) (UniProt Q12809). Briefly: qHTS Assay for Small Molecule Inhibitors of the Human hERG Channel Activity (AID 588834).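 Also: top concentration of the series differs between compounds; % is scaled to controls: 0 for no effect and ±100 for the full control effect; lower thallium flux fluorescence means stronger hERG block; nearly all actives have a fitted effect of over 50% in size.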 The procedure, abridged: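 Measured: FluxOR fluorescence after thallium stimulation in U2OS cells transduced with hERG by baculovirus. Compounds pre-incubated around 10 min; medium Opti-MEM with 2% FCS. AC50 from Hill equation.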
Voltage-gated inwardly rectifying potassium channel KCNH2 (Homo sapiens), sequence (Q12809 whole entry, looked up): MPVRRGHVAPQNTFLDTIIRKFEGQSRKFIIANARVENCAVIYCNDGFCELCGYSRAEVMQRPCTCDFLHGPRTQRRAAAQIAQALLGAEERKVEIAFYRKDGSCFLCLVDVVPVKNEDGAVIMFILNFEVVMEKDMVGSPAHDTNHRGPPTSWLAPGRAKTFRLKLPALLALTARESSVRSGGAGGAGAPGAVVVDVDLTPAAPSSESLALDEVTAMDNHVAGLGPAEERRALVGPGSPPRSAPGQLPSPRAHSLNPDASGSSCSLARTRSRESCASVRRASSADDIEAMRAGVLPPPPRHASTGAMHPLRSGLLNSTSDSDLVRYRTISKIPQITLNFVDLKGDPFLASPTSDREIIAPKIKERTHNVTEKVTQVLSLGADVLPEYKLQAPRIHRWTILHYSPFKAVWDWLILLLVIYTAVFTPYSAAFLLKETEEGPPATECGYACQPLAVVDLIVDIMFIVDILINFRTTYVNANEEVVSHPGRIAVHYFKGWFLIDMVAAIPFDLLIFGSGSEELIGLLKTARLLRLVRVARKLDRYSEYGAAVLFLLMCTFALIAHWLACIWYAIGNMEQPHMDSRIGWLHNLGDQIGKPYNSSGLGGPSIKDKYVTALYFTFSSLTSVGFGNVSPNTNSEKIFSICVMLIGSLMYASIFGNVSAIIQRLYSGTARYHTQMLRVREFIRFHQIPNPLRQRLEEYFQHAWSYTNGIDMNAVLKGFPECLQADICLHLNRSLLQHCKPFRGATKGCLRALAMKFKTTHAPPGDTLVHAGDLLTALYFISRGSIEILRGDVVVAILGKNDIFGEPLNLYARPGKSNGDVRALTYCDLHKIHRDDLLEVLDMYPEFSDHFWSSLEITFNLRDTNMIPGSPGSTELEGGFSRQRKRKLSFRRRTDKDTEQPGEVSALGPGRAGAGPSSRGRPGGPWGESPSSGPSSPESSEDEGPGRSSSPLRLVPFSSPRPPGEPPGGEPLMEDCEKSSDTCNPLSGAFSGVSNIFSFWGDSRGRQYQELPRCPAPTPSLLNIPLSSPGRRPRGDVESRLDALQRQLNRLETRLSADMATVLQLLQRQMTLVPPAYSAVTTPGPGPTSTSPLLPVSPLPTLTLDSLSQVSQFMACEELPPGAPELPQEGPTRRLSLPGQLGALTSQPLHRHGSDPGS

Assay [9] can be described thus: qHTS assay for small molecule agonists of the antioxidant response element (ARE) signaling pathway (AID 651741; active = well fitted activation curve with a large enough effect in the signal ratio; the % refers to the signal ratio; also: % of control where 0% means no effect). Summed up: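 Compounds in DMSO are pinned onto HepG2 ARE-bla cells (2,000/well) that were preincubated 5 h; plates stay 16 h at 37 C, then beta-lactamase activity is detected with LiveBLAzer B/G substrate by fluorescence.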
Assay [10] is described as follows: qHTS assay for small molecule activators of the p53 signaling pathway (AID 651743; active = well fitted activation curve with a large enough effect in the signal ratio, not every such curve was filed as active; the % refers to the signal ratio; also: series mostly up to about 92 µM; % of control where 0% means no effect). To be noted: HCT-116 p53RE-bla, beta-lactamase FRET ratio, 16 h; activation: stronger effect = higher value. Summed up:
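Cell-based beta-lactamase reporter (p53 response elements, HCT-116 background). After a 5-hour preincubation, cells received compound for 16 hours at 37 C; substrate development ran 2 hours at room temperature.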

Assay [11] in a line: qHTS assay for small molecule disruptors of the mitochondrial membrane potential - 1 hr assay (AID 651754; calls by dose curve; also: % is scaled to controls: 0 for no effect and ±100 for the full control effect; nearly all actives have a fitted effect of over 35% in size). Summed up:
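HepG2 cells, attached overnight, were exposed to compound for 1 hr at 37C, then stained 30 min with a potentiometric dye. Ratio of red aggregate (590nm) to green monomer (535nm) fluorescence reports membrane potential; collapse shifts signal toward green.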

Assay [12] is described as follows: qHTS assay for small molecule disruptors of the mitochondrial membrane potential - 5 hr assay (AID 651755; calls by dose curve; also: % is scaled to controls: 0 for no effect and ±100 for the full control effect; nearly all actives have a fitted effect of over 40% in size). Summed up:
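HepG2 cells, attached overnight at 37C, were exposed to compound or DMSO for 5 hr at 37C, 5% CO2. Mito-MPS dye was then added for 30 min, and fluorescence read at 490/535 nm (monomers) and 540/590 nm (aggregates).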

Assay [13] has as its target Tumor necrosis factor (Homo sapiens) (UniProt P01375). Briefly: qHTS assay to identify small molecules that stimulate Tumor Necrosis Factor-alpha (TNF-alpha) secretion (AID 651757; active = well fitted curve in the direction sought with a large enough effect in the signal ratio; the % refers to the signal ratio; also: 0% is about no effect). Summed up:
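THP-1 cells (3000/well) exposed to compounds 17 hrs at 37 C. Secreted TNF-alpha detected by HTRF with cryptate- and XL665-labeled anti-TNF-alpha antibodies after 3 hr at room temperature.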

A short description of assay [14]: qHTS assay for environmental chemicals that activate the Aryl hydrocarbon Receptor (AhR) signaling pathway (AID 651777). Also: % of control where 0% means no effect; nearly all actives have a fitted effect of over 15% in size. Particulars: 1A2-DRE human hepatoma cells, luciferase, 24 h; activation: stronger effect = higher value. Summed up: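 Quantitative HTS in stably transfected human liver-derived cells whose luciferase gene sits downstream of the CYP1A2 promoter and dioxin response element. After 24 hr exposure at 37 C, One-Glo luminescence was measured.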

The target in assay [15] is Peroxisome proliferator-activated receptor alpha (Homo sapiens) (UniProt Q07869). Briefly: qHTS assay for small molecule agonists of the peroxisome proliferator-activated receptor alpha (PPARalpha) signaling pathway (AID 651778). Also: % of control where 0% means no effect. Particulars: PathHunter PPARalpha complementation, chemiluminescence, 6 h; stronger effect = higher value. Summed up:
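Cells plated at 2,000/well and held overnight at 37 C, 5% CO2, then compound added by pin tool for 6 hr; after PathHunter detection reagent and 60 min at room temperature, chemiluminescence from enzyme complementation was read.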

The target of assay [16] is Nuclear receptor ROR-gamma (Homo sapiens) (UniProt P51449). Briefly: qHTS assay for small molecule antagonists of the retinoid-related orphan receptor gamma (ROR-gamma) signaling pathway (AID 651802).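 Also: luciferase reporter luminescence driven by ROR response element; series mostly up to about 92 µM; % is scaled to controls: 0 for no effect and ±100 for the full control effect; nearly all actives have a fitted effect of over 60% in size.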 Summed up: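 CHO cells with TET-inducible ROR-gamma and RORE-luciferase reporter, dosed then doxycycline-induced. After 16 h at 37C, One-Glo luminescence read; decreased signal indicates antagonism.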
Nuclear receptor ROR-gamma (Homo sapiens), sequence (P51449 whole entry, looked up): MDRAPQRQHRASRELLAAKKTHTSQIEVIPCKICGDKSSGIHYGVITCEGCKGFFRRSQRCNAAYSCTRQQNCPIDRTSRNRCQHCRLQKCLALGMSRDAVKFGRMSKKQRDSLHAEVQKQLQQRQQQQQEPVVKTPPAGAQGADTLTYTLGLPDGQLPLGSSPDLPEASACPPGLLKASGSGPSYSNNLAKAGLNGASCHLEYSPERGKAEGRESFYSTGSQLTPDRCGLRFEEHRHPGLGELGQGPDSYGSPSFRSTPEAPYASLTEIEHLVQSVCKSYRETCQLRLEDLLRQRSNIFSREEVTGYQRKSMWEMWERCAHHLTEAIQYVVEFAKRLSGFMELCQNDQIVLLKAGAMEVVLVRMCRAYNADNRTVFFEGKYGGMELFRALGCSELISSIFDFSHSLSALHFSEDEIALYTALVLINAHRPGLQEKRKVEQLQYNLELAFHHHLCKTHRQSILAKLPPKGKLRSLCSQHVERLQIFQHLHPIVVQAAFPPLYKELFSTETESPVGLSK

Assay [17] is described as follows: qHTS assay for small molecule agonists of the antioxidant response element (ARE) signaling pathway measured by Nrf2-dependant transcriptional activity (AID 720636; active = well fitted curve in the direction sought with a large enough effect in the repeat runs; an effect the other way counts as inactive or inconclusive; also: % of control where 0% means no effect). The procedure, abridged: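 Quantitative HTS format in HepG2 cells stably expressing an ARE-luciferase reporter; 16 hr compound treatment at 37 C, luciferase signal detected with ONE-Glo.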
Assay [18] in a line: qHTS assay for small molecule antagonists of the retinoid-related orphan receptor gamma (ROR-gamma) signaling pathway - cell viability counter screen (AID 720652; active = well fitted curve in the direction sought with a large enough effect in the repeat runs; an effect the other way counts as inactive or inconclusive;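 also: series mostly up to about 92 µM; compound exposure lasted 16 hr before ATP read; % is scaled to controls: 0 for no effect and ±100 for the full control effect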). The procedure, abridged:
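CHO cells carrying TET-inducible ROR and RORE-luciferase reporter, plated 5 hr, then dosed with compound plus doxycycline. After 16 hr at 37 C, viability read as intracellular ATP by CellTiter-Glo luminescence.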

The nature of assay [19]: qHTS assay for cell viability of HEK293 cells (AID 743288). Also: % is scaled to controls: 0 for no effect and ±100 for the full control effect; nearly all actives have a fitted effect of over 50% in size. Particulars: ATP luminescence (CellTiter-Glo), 18 h; max response: stronger effect = lower value. Summed up:
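The Tox21 protocol used parental HEK293 cells treated for 18 h at 37 C with compounds delivered by pintool; ATP-coupled luminescence after 30 min at room temperature gave viability.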

A short description of assay [20]: qHTS assay for cell viability of the p53RE-bla HCT-116 cell line (AID 743292). Also: % is scaled to controls: 0 for no effect and ±100 for the full control effect; nearly all actives have a fitted effect of over 55% in size. Summed up: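 Viability of compound-treated p53RE-bla HCT-116 cells is taken from ATP-dependent luciferase luminescence. Treatment lasts 16 h at 37 C after a 5 h settling period; detection follows 30 min at room temperature.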
In assay [21] the target is Nuclear receptor subfamily 1 group I member 2 (Rattus norvegicus) (UniProt Q9R1A7). Briefly: qHTS assay for small molecule activators of the rat pregnane X receptor (rPXR) signaling pathway (AID 651751; call rule not given here; also: 0% is about no effect). To be noted: rPXR reporter cells, luciferase (One-Glo), 24 h.
Nuclear receptor subfamily 1 group I member 2 (Rattus norvegicus), sequence (Q9R1A7 whole entry, looked up): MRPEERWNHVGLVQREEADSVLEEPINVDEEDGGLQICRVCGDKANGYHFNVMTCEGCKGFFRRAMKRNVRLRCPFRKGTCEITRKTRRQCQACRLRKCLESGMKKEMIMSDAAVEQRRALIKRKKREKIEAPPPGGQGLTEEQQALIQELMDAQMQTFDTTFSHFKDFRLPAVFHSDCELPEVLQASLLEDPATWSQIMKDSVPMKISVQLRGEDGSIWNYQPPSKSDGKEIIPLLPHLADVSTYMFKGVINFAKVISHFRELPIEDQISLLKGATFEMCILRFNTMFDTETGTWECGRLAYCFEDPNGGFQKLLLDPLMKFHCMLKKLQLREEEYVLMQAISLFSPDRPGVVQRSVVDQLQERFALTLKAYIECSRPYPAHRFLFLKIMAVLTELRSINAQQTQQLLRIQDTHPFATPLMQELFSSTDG
The nature of assay [22]: qHTS assay for small molecule activators of the human pregnane X receptor (PXR) signaling pathway (AID 720659; call rule not given here; also: 0% is about no effect).

“And” between values parts separate entries of the source, which are not always exact repeats. Equal entries are not always repeated. Results filed as inconclusive are left out. The source made the active and inactive calls. Unless noted, calls follow the shape of the dose curve; as a rule, active = well fitted curve in the direction sought with a large enough effect; inconclusive = small, poorly fitted or top-dose-only effect, or another doubt; inactive = no such curve, though single readings can be large; an effect the other way counts as inactive or inconclusive.

Peroxisome proliferator-activated receptor alpha (Homo sapiens), sequence (Q07869 whole entry, looked up): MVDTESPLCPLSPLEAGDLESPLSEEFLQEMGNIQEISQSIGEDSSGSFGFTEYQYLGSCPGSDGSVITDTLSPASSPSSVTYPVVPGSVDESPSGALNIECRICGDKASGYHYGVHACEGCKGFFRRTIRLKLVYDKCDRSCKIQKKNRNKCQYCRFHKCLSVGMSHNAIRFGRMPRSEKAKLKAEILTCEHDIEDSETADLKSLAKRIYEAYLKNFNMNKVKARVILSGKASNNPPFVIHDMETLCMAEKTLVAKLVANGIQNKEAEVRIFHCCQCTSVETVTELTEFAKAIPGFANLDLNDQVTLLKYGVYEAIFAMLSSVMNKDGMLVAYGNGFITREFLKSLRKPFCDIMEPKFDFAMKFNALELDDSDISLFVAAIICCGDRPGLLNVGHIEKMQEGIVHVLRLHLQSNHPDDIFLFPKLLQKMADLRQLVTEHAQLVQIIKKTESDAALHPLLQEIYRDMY
Retinoic acid receptor RXR-alpha (Homo sapiens), sequence (P19793 whole entry, looked up): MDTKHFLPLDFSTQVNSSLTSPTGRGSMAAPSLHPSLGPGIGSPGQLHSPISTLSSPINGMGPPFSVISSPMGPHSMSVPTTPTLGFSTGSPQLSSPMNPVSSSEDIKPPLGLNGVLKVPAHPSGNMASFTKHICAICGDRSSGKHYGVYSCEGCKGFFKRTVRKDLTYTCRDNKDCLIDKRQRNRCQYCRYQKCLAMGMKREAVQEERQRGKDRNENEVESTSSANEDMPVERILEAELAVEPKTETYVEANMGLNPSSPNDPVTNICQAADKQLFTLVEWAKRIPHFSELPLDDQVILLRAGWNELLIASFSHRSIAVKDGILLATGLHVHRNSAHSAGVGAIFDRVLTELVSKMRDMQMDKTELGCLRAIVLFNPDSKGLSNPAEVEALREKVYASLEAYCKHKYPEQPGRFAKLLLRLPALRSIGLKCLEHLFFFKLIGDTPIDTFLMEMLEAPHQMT
Peroxisome proliferator-activated receptor gamma (Homo sapiens), sequence (P37231 whole entry, looked up): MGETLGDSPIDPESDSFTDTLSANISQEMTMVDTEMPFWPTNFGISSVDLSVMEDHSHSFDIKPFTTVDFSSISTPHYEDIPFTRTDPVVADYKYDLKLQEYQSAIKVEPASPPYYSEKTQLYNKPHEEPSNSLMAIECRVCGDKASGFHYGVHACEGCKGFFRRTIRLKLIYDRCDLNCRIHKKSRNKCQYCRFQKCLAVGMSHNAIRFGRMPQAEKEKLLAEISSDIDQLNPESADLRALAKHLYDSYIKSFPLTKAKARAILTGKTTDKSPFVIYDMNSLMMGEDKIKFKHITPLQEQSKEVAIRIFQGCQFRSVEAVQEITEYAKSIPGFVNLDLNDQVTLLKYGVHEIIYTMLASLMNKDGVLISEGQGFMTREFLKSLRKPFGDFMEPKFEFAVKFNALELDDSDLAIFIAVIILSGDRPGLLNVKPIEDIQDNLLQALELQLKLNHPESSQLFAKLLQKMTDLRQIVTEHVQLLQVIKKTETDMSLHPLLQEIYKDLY
Tumor necrosis factor (Homo sapiens), sequence (P01375 whole entry, looked up): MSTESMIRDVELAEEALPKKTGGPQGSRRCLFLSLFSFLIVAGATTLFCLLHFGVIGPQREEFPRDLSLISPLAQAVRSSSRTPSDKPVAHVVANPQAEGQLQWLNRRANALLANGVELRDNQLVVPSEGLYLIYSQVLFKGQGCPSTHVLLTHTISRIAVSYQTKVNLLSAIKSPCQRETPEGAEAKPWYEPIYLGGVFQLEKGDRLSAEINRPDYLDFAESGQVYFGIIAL

Turning to `Clc1cccc(C(Cl)(Cl)Cl)n1`, the result in assay [1], in assay [3], in assay [13], in assay [17] and in assay [22] was inactive. Besides, the activation in assay [2] was 0.959% (inactive) and 2.76% (inactive); in assay [10], 0.471% (inactive) and 1.28% (inactive); in assay [14] it was -1.44% (inactive) and -0.611% (inactive). Besides, the max response in assay [4] was -9.56% and 6.27%; in assay [6] it was -2.2% and -16.3%; in [15], -0.105% (inactive) and 0.0446% (inactive); in assay [19], 8.34% (inactive) and -7.37% (inactive); in assay [21] it was -2.08% (inactive) and -3.74% (inactive). The Potency entry in assay [5], in assay [8], in assay [9], in assay [11], in [12] and in assay [16] was “inactive” each time. For the same molecule, the Potency result in assay [18] and in [20] was “inactive” each time. Further, the activity change % (negative = inhibition) in [7] was -14.1% (inactive) and -4.27% (inactive).
